# About 83,000 compounds went through this panel and 20% of them were active in at least one assay; those are over-represented in the sample as a whole.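 48-hour exposure, single concentration, 96-well plates; percent growth endpoint where 0 means no net growth. Active: below 10.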 Active and inactive are the calls of the source.
# Test system: HCT-116 colon
# Experiment: NCI-60 one-dose screen, 48 h (100 = growth as untreated, 0 = no growth, -100 = all killed)
# Settings: 10 µM unless noted
# Protocol: Growth inhibition of the HCT-116 human tumor cell line is measured as a screen for anti-cancer activity. Cells are grown in 96 well plates and exposed to the test compound for 48 hours. Compounds are tested at a single concentration, which is 10^-5 M for most compounds. The reported endpoint is percent growth (GI% or GIPRCNT), where numbers from 0 - 100% represent growth inhibition, and numbers from -100% - 0 represent cell death. For example, a value of 40 represents 60% growth inhibition. A value of 0 means no net growth occurred over the course of the experiment. A value of -40 indicates 40% of cells at the beginning of the experiment died by the end of the experiment. A value of -100 means all cells are dead at the end of the experiment.
# NCI-60 Human Tumor Cell Lines Screen was performed using the standard one-dose NCI protocol, which is described in more detail at https://dtp.cancer.gov/discovery_development/nci-60/default.htm.
# Compounds with GIPRCNT values below 10 were considered active. Activity score was based on GIPRCNT using the following formula: […]
# Score is 0 for GIPRCNT values of 100 or above, 50 for GIPRCNT values of 0, and 100 for GIPRCNT values of -100.
row,Compound,growth
1,O=C1/C(=C\c2cccn2C(=O)c2ccccc2)c2ccccc2N1c1c(Cl)cccc1Cl,30.5% (inactive)
2,NS(=O)(=O)c1ccc(N2N=C(c3cccs3)CC2c2ccccc2O)cc1 (stereo not given),3.06% (active)
3,CC(=O)c1ccc(-n2c(-c3cc(-c4ccsc4)n[nH]3)n[nH]c2=S)cc1,98.1% (inactive)
4,Nc1nc2c(c3ncccc13)C(c1ccccc1)Cc1ncccc1-2 (stereo not given),63.2% (inactive)
5,C=C1NC(=O)C(C(C)CC)NC(=O)C2CSCC(NC(=O)CCC(=O)O)C(=O)NC(Cc3ccccc3)C(=O)NC(C)C(=O)NC(CC(C)CC)C(=O)NC(C(=O)NC(Cc3ccccc3)C(=O)N3CCCC3C(=O)N2)C(C)OC(=O)C(CO)NC(=O)C(C(O)COC)N(C)C(=O)C(C(C)C)NC(=O)C(CC(C)CC)NC1=O (stereo not given),6.69% [6 µM] (active)
6,CCCc1cc2c(cc1CN(Cc1cc3c(cc1CCC)OCO3)C(=N)OCC)OCO2,41.2% (inactive)
7,CCC1CCc2nc3sc(C(=O)Nc4cccc(F)c4)c(N)c3cc2C1 (stereo not given),60% (inactive)
8,C=CCn1c(C)nc2cc(Nc3nc(N4CCCC4)nc4nc[nH]c34)ccc21,-40.2% (active)
9,CC[C@H](Nc1nc(C)nc(N)c1C#N)c1nc2cccc(NCc3ccc(C(=O)NO)cc3)c2c(=O)n1-c1ccccc1,3.59% (active)
10,Cc1cc(C#Cc2ccccc2)ccc1-n1c(/C=C/c2ccc(F)cc2)nc2ccccc2c1=O,46% (inactive)
11,CC(C)c1[nH]ncc1-c1nc2ccc3[nH]ncc3c2c2c1CCCC2,12.2% (inactive)
12,CCCCCCCCCCCCCCCC1=NCC[N+]1(CCO)CCO,12.1% (inactive)
13,COc1ccc(-c2oc(=O)ccc2-c2cc(OC)c(OC)c(OC)c2)cc1F,60.2% (inactive)
14,COc1ccc(C2=Nn3c(nnc3-c3ccc(Cl)cc3N)SC2)cc1,105% (inactive)
15,COc1cc(/C=C/c2ccc3c(Br)cc(Br)c(O)c3n2)ccc1O,1.68% (active)
16,Nc1n[nH]c2ccc([C@@H]3Nc4c(F)cc5[nH]ncc5c4[C@H]4C5CCC(C5)[C@@H]34)cc12 (stereo not given in full),7.44% (active)
17,Cc1cc(C)c([O-])c(CN(C)CCN(C)Cc2cc(C)cc(C)c2[O-])c1.O=C([O-])c1cccc(C(=O)[O-])n1.[Ti+4],4.86% (active)
18,Cn1c(=O)c2c3c(oc2c2ccccc21)C(=O)c1ccccc1C3=O,71.7% (inactive)
19,CN(C)c1ccc(/C=C(\C#N)c2nc3ccccc3n2C)cc1,33.2% (inactive)
20,CCCc1n(Cc2ccc3ccccc3n2)cc[n+]1Cc1ccc2ccccc2c1,1.31% (active)

row,Compound,growth
1,CCCCCc1c(C)[nH]c(/C=C2\N=C(c3ccc[nH]3)C=C2CC)c1C,-95.4% (active)
2,O=[N+]([O-])c1ccccc1CN1CCCCC1,106% (inactive)
3,COc1cc2c(cc1OC)C(=O)OC2,111% (inactive)
4,COc1cc(C)cc2oc3oc(=O)c(-c4csc(-c5cc6ccccc6oc5=O)n4)cc3c(=O)c12,106% (inactive)
5,CN1CCN(Cc2ccc(NC(=O)c3cncc(C#Cc4ncc5cnccn45)c3)cc2C(F)(F)F)CC1,16.6% (inactive)
6,COc1ccc(-n2nc(C(=O)NCC(=O)Nc3nc4cc(OC)ccc4s3)c3ccccc3c2=O)cc1,2.56% (active)
7,CNC(=O)c1ccccc1Sc1ccc2c(/C=C/c3ccccn3)n[nH]c2c1,29.9% (inactive)
8,CCN(CC)C(Cl)=Nc1ccc(Cl)cc1,98.1% (inactive)
9,CCOC(=O)C1=C(C)NC(SCc2nnc(-c3ccc(Cl)cc3)o2)=NC1c1ccc(Br)cc1 (stereo not given),48.6% (inactive)
10,NC(=O)Nc1ccc2ncnc(Nc3cccc(O)c3)c2c1,109% (inactive)
11,COc1ccc(-c2n[nH]nc2-c2cc(OC)c3c(c2)OCO3)cc1,5.38% (active)
12,CCOC(C)(c1ccc(Cl)cc1)C1CCNCC1 (stereo not given),97.8% (inactive)
13,O=C(Cc1ccc(Nc2ccnc(C(F)(F)F)c2)cc1)N/N=C/c1ccccc1O,16.1% (inactive)
14,COc1ccc(-c2nc(-c3ccccc3OCc3ccccc3OC)nc(C)c2C(C)=O)cc1,66.4% (inactive)
15,COc1cc2c(cc1C)NC(=O)/C2=C\c1c[nH]c2ccccc12,78.5% (inactive)
16,O=C(N=Nc1c(Cl)c(O)c2ccccc2c1O)C(=O)Nc1cccc(C(F)(F)F)c1,33.1% (inactive)
17,CC(C)N1CCN(c2ccncc2S(=O)(=O)N2CCN(C)CC2)CC1,100% (inactive)
18,C#CC[C@@H]1C[C@]2(C)[C@H]3CC=C4[C@H]5[C@@H](C)[C@H](C)CC[C@]5(C(=O)NCCCCCCCCN)CC[C@@]4(C)[C@]3(C)CC[C@H]2C(C)(C)[C@H]1OC(C)=O,-99.4% (active)
19,CCCCCCCCCC1=NC(C)(C)CN1C(C)(C)CO,69.3% (inactive)
20,N=c1n(Cc2ccccc2)c(N)cc(=O)n1Cc1ccccc1,8.12% (active)

# — PubChem BioAssay (NCI)
